The text below walks through data of PubChem BioAssay (NCATS).

What all share (experiment): qHTS profiling for inhibitors of Plasmodium falciparum proliferation (AID 504749); note: nearly all actives have a fitted effect of over 60% in size
Conditions in all cases: P. falciparum in erythrocytes, SYBR Green DNA, 72 h; series mostly up to 28.7 µM
(qHTS replaces the single test concentration by a dilution series.)

Test [1] concerns CP305. The essentials: (§1)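 Each compound contacts P. falciparum-infected red blood cells for 72 h at 37 C; lysis buffer (Tris, EDTA, saponin, Triton X, SYBR Green I) is added and fluorescence measured next morning; values normalized to controls.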
Test [2] deals with CP315. The essentials: as §1
Test [3] concerns CP325. The essentials:
as §1

In test [4] the test system is CP329. The essentials: as §1
Test [5] deals with CP335. A digest of the protocol:
as §1

Test [6] deals with DFO2036. A digest of the protocol:
as §1

For test [7], the system named is Dd2. A digest of the protocol:
as §1

The subject of test [8] is ECU. The essentials: as §1
Test [9] deals with FAB9. A digest of the protocol: as §1
Test [10] concerns HB3. A digest of the protocol:
as §1

Test [11] has as its system ICS. The essentials:
as §1

Test [12] concerns JCK. The essentials:
as §1

In test [13] the test system is N140. A digest of the protocol:
as §1

For test [14], the system named is P93_24. The essentials: as §1
In test [15] the test system is P94_40. A digest of the protocol: as §1
Test [16] relates to PAD. A digest of the protocol:
as §1

Test [17] has as its system DIV17. A digest of the protocol: as §1
In test [18] the test system is DIV30. The essentials: as §1
Test [19] has as its system GB4. The essentials: as §1
Test [20] relates to DIV14. A digest of the protocol: as §1

Results filed as inconclusive are left out. The source made the active and inactive calls. Calls come from the whole dose curve; as a rule, active = well fitted inhibition curve with a large enough effect; inconclusive = small, poorly fitted or top-dose-only effect; inactive = flat fitted curve, though single readings scatter.
Potency is the fitted concentration of half-maximal effect.

On to `Cc1cc(C(=O)NCCc2ccc(S(=O)(=O)NC(=O)NN3CCCCCC3)cc2)no1`, for which the Potency result in [1], in test [2], in [3], in [4], in [5] and in test [6] was “inactive” throughout. The Potency entry in [7], in [8], in [9], in test [10], in test [11] and in test [12] was “inactive” in each case. The Potency result in test [13], in test [14], in [15] and in test [16] was “inactive” each time.

In the case of `Cc1ccc(C(C)(C)c2ccc(C)cc2)cc1`, the Potency result in test [1], in test [2], in test [3], in test [4], in test [5] and in test [6] was “inactive” in each case. Besides, the Potency entry in test [17], in test [18], in test [7], in [8], in test [9] and in [19] was “inactive” each time. The Potency result in test [10], in test [11], in test [12], in [13], in test [14] and in test [15] was “inactive” throughout. Also, the Potency entry in test [16] is “inactive”.

For `O=C(O)CCC/C=C\C[C@@H]1[C@@H](/C=C/[C@@H](O)COc2cccc(Cl)c2)[C@H](O)C[C@@H]1O`, the Potency entry in [1], in test [2], in [3], in test [4], in test [5] and in test [6] was “inactive” each time. In addition, the Potency result in [20], in test [18], in test [7], in test [8], in [9] and in test [19] was “inactive” in each case. The Potency entry in [10], in test [12], in test [13], in test [14], in test [15] and in test [16] was “inactive” in each case.

For `O=C1c2ccccc2C(=O)C1c1ccc(Cl)cc1`, the Potency result in test [1], in test [2], in test [3], in [4], in [5] and in test [6] was “inactive” throughout. Besides, the Potency result in test [20], in [17], in test [18], in test [7], in [9] and in [19] was “inactive” throughout. Also, the Potency result in test [10], in test [12], in [13], in [14], in test [15] and in test [16] was “inactive” throughout.

With `NC(=S)N=Nc1ccc(NN=C(N)N)cc1`, the Potency was 7.57 µM (active) in test [1]; 8.49 µM (active) in [2]; 10.7 µM (active) in [3]; 7.57 µM (active) in test [4]; 8.49 µM (active) in [5]; 5.01 µM (active) in [6]. Moreover, the Potency in test [20] was 6.01 µM (active); in [17], 7.57 µM (active); in test [18], 9.53 µM (active); in test [7], 2.51 µM (active); in test [9], 11.2 µM (active); in test [19], 6.75 µM (active). Moreover, the Potency in [10] was 5.62 µM (active); in test [11] it was 5.01 µM (active); in [12], 8.91 µM (active); in [13], 7.94 µM (active); in test [14], 5.01 µM (active); in test [15] it was 7.94 µM (active). The Potency in test [16] was 11.2 µM (active).

Consider `CCSc1ccc2c(c1)N(CCCN1CCN(C)CC1)c1ccccc1S2`, for which the Potency entry in test [1], in test [2], in test [3], in test [4], in test [5] and in [6] was “inactive” throughout. Besides, the Potency entry in test [18], in test [7], in test [8], in test [9], in [10] and in test [12] was “inactive” in each case. Besides, the Potency entry in test [13], in test [14], in test [15] and in test [16] was “inactive” in each case.

With `O=C(O)CC/C=C\CC[C@@H]1[C@@H](N2CCCCC2)[C@@H](O)C[C@@H]1OCc1ccc(-c2ccccc2)cc1`, the Potency entry in test [1], in [2], in test [3], in test [4], in test [5] and in test [6] was “inactive” each time. In addition, the Potency entry in [20], in test [18], in test [7], in test [8], in test [9] and in test [19] was “inactive” throughout. Moreover, the Potency result in [10], in [12], in test [13], in [14], in test [15] and in [16] was “inactive” throughout.

`O=C(OCc1ccccc1)c1cccnc1`: the Potency result in test [1], in [2], in [3], in test [4], in [5] and in [6] was “inactive” in each case. Moreover, the Potency result in [17], in [18], in test [7], in test [8], in test [9] and in test [19] was “inactive” throughout. Moreover, the Potency entry in test [10], in [12], in test [13], in test [14], in [15] and in [16] was “inactive” throughout.

On to `C(=C\c1ccncc1)/c1ccccc1`, for which the Potency result in [1], in test [2], in test [3], in test [4], in [5] and in test [6] was “inactive” each time. In addition, the Potency result in test [20], in test [17], in test [18], in [7], in [9] and in test [19] was “inactive” throughout. Moreover, the Potency result in [12], in [13], in [15] and in test [16] was “inactive” in each case.

Take `CCCCCCCCCCCCCCCCCC(=O)OC[C@@H](O)[C@H]1OC[C@H](O)[C@H]1O`: the Potency entry in test [1], in [2], in test [3], in [4], in test [5] and in test [6] was “inactive” throughout. Further, the Potency result in [17], in test [7], in test [8], in test [9], in test [19] and in test [10] was “inactive” throughout. In addition, the Potency entry in [11], in [12], in [13], in [14], in test [15] and in [16] was “inactive” in each case.

Turning to `FC(F)(F)C(F)(F)C(F)(F)C(F)(F)C(F)(F)F`, the Potency entry in [1], in [2], in test [3], in [4], in test [5] and in [6] was “inactive” throughout. The Potency result in test [17], in test [18], in [7], in test [8], in test [9] and in test [19] was “inactive” each time. Besides, the Potency entry in test [10], in test [11], in test [12], in test [13], in test [14] and in test [15] was “inactive” in each case. The Potency result in [16] is “inactive”.

`CC(C)CCCCCCc1ccc(O)cc1`: the Potency entry in test [1], in test [2], in [3], in [4], in test [5] and in test [6] was “inactive” in each case. Further, the Potency entry in test [20], in test [17], in test [18], in test [7], in test [9] and in test [19] was “inactive” each time. For the same molecule, the Potency entry in test [10], in [12] and in test [13] was “inactive” in each case. The Potency in test [11] and in test [15] was 12.6 µM (active) each time.

Consider `CC/C=C\C/C=C\C/C=C\C/C=C\C/C=C\C/C=C\CCC(=O)O`, for which the Potency result in [1], in test [2], in test [3], in [4], in test [5] and in test [6] was “inactive” each time. Moreover, the Potency entry in test [20], in [17], in test [18], in test [7], in test [9] and in test [19] was “inactive” in each case. In addition, the Potency entry in test [10], in test [12], in test [13], in test [14], in [15] and in test [16] was “inactive” throughout. Besides, in [11], the Potency is 12.6 µM (active).
